Source: PubChem
Tau fluor counter = Counterscreen qHTS for Inhibitors of Tau Fibril Formation, Fluorescence Polarization. tau K18 P301L Alexa594 fluorescence, heparin fibrillization. Potency, µM (doses to about 57.7 µM), inactives show at the highest dose activity change, negative = decrease. 0.93% of 280,000 active. AID 1463, 2008; also: potency is read from the fitted curve at half-maximal effect; nearly all actives have a fitted effect of over 55% in size
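Human tau K18 P301L (15 uM unlabeled, 0.24 uM Alexa 594-labeled) in 100 mM sodium acetate pH 7 with 20 uM heparin, 6 hr at 37 C. ThT 30 uM added, 1 hr ambient; Alexa 594 FP and total fluorescence read at 555/632 nm.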
Coupling enz = qHTS Assay for Inhibitors of Fructose-1,6-bisphosphate Aldolase from Giardia Lamblia: Coupling assay counterscreen; coupling enzyme system counterscreen, AmpLite Red fluorescence; 0.67% of 290,000 active; activity change, negative = inhibition, % at 58.2 µM, hits read low; in the data active = activity change below about -30%
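Compounds tested against the coupling enzymes alone at 57.5 uM final; readout was AmpLite Red fluorescence (525/598 nm) after 20 min at RT.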
Tau ThT inhib = qHTS for Inhibitors of Tau Fibril Formation, Thioflavin T Binding. Potency, µM (series often up to 57.4 µM), without a hit: top-dose activity, negative = inhibition, hits mostly inhibitors. Microtubule-associated protein tau (Homo sapiens), P10636. 2.1% of 270,000 active. recombinant tau K18 P301L, heparin-induced fibrillization, ThT fluorescence; also: potency is read from the fitted curve at half-maximal effect; nearly all actives have a fitted effect of over 55% in size
Target sequence (P10636 561-689 P618L limits assumed): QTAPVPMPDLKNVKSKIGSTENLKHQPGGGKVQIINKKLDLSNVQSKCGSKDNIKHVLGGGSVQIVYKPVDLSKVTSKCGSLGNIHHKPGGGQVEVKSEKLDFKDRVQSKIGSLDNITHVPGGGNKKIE
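ThT emission at 510 nm, taken 1 hr after adding 30 uM dye, quantifies aggregates formed when 20 uM heparin acts on human tau K18 P301L for 6 hr at 37 C.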
Tau fibril FP = qHTS for Inhibitors of Tau Fibril Formation, Fluorescence Polarization. K18 P301L tau heparin fibrillization, Alexa594 FP, 6 h. Potency, µM (series often up to 57.7 µM), for the others: at the highest dose activity, negative = inhibition, actives largely listed as inhibitors. 0.39% of 280,000 active. AID 1468, 2008; also: potency is read from the fitted curve at half-maximal effect; nearly all actives have a fitted effect of over 55% in size
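FP of Alexa 594-tau after heparin (20 uM) induction. Substrate: human K18 P301L, 15 uM unlabeled, 0.24 uM labeled. Buffer 100 mM sodium acetate pH 7. 6 hr, 37 C.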
* marks the source's active call; other numbers are inactive results; ? = inconclusive; . = no result given; [ ] = another dose, or the depositor's remark. Compounds with a hit are over-represented: about 2.7% of the library has one in this group of screens. Unless noted, calls follow the shape of the dose curve; as a rule, active = well fitted curve in the direction sought with a large enough effect; inconclusive = small, poorly fitted or top-dose-only effect, or another doubt; inactive = no such curve, though single readings can be large; an effect the other way counts as inactive or inconclusive. % is scaled to controls: 0 for no effect and ±100 for the full control effect.

SMILES	Tau fluor counter	Coupling enz	Tau ThT inhib	Tau fibril FP
c1ccc2c(c1)CCN(c1ncnc3c1[nH]c1ccccc13)C2	?	0	?	?
Cn1cc(C2=C(c3cn(CCCSC(=N)N)c4ccccc34)C(=O)NC2=O)c2ccccc21	13µM*[quencher]	-11	3.2µM*	?
CCc1ccccc1NC(=O)CC1Sc2ccc(C(F)(F)F)cc2NC1=O (configuration not stated)	5%	.	12%	-9%
CC1=C(C(=O)Nc2ccc(C)cc2C)C(c2cc(Br)ccc2F)n2ncc(C(=O)Nc3ccc(C)cc3)c2N1 (configuration not stated)	0%	.	0%	-14%
CC1=NN(c2ccccc2)C(=O)/C1=C/c1cccs1	-15%	-6	?	-5%
Cc1ccc(NS(=O)(=O)c2ccc3[nH]c4c(c3c2)CCCC4)cc1N(C)C	22µM*[quencher]	.	-7%	13%
CCOc1cccc(C(=O)c2ccc(O)c(O)c2O)c1	?	-22	22µM*	?
COC(=O)[C@@H](NC(=O)N1CCc2nc(-c3ccc(OC)cc3C)c3c(c2C1)CO[C@@H](c1ccccc1)C3)C(C)C	-1%[11.6 µM]	0	-4%[11.5 µM]	2%[11.6 µM]
Cc1cccc(N2C(=O)C(Cl)=C(N3CCOCC3)C2=O)c1	?	5	16µM*	25µM*
O=C(c1cccc(Cl)c1)n1nc(-c2ccco2)nc1NCc1cccs1	-24%	.	?	-5%
O=C(/C=C/c1ccccc1Cl)Nc1cccc(S(=O)(=O)NC2=NCCCCC2)c1	14µM*[quencher]	-3	1%	?
COc1cc(C2C=C(C(=O)O)Nc3ncnn32)ccc1O (configuration not stated)	-5%	.	-1%	-2%
COc1ccc(-n2nnnc2C2CCN(S(=O)(=O)c3ccc(C)cc3)CC2)cc1	?	.	-6%	-5%
O=C(CCCOc1ccc(Cl)cc1Cl)N/N=C/c1cccc([N+](=O)[O-])c1	-1%	-39*	3%	7%
N#CC(C#N)=C1C=CC=CN1/C(=C\c1ccco1)C(=O)c1ccccc1	?	-1	14µM*	20µM*
Cc1nc2c(C(=O)Nc3ccc(N4CCCC(O)C4)cc3)snc2c(=O)[nH]1 (configuration not stated)	?	-3	.	-1%
CC1=CC(C)(C)NC(=S)N1c1cccc2cc(S(=O)(=O)O)ccc12	-29%	-10	32µM*	?
CC(C)(O)C(=O)N=Nc1c(O)[nH]c2ccccc12	13%	-5	10%	5%
Cc1ccc(NS(=O)(=O)c2c(C)nc3sc(C)cn3c2=O)c(C)c1	-4%	.	3%	6%
O=C(Nc1cccc(S(=O)(=O)N2CCCCC2)c1)c1ccccn1	-23%	2	-2%	-2%
Nc1cc(OCC(F)(F)F)cc([N+](=O)[O-])c1	-1%	-2	-9%	14%
Sc1oc(-c2ccccc2)cc1C=Nc1ccccc1	18µM*[quencher]	-4	8.9µM*	5%
C/C(=C/c1oc2ccc(O)cc2c1[N+](=O)[O-])N(C)C	?	0	4µM*	-12%
COc1ccc(S(=O)(=O)N(C(=O)C(C)C)c2ccc3oc(=O)sc3c2)cc1	-23%	7	?	-18%
CCCCc1ccc(/C=C2\C(=O)c3ccccc3C(O)=C2C(=O)OCC)cc1	?	-28	18µM*	?
SMILES	Tau fluor counter	Coupling enz	Tau ThT inhib	Tau fibril FP
OCc1cc2c(cn1)[nH]c1ccccc12	-27%	.	-14%	-2%
COc1ccc(O)c(/C=N/Nc2nc3ccccc3[nH]2)c1	?	-2	14µM*	7%
Cc1ccccc1-n1c(C)cc(/C=N/Nc2ccc([N+](=O)[O-])cn2)c1C	?	-2	4.5µM*	3%
Cc1cc(C)c(-c2cc([C@H](C)O/N=C\[C@@H](C)[C@H](OCc3ccccc3)C(C)C)on2)c(C)c1	-3%[11.6 µM]	1	-1%[11.5 µM]	0%[11.6 µM]
COc1ccc(N=Cc2[nH]c3ccccc3c2O)cc1	-27%	-38*	18µM*	?
Nc1n[nH]c(N)c1N=Nc1ccccc1F	.	1	.	.
COc1cc(C=O)c([N+](=O)[O-])cc1OC	?	-61*	3.2µM*	6.3µM*
